These sequences were tested on VDR:RXRa (NR concentration 270 nM, RXRa partner concentration 90 nM) (assay: PBM binding z-score (relative to random genomic background probes); higher = stronger binding; sequences stand for … in GC…GCGATTGACAGCGTAGAATGAAGG).
Procedure: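 Protein-binding microarray (Agilent 4x180K custom design, double-stranded 60-nt probes: 5' GC cap, 34-nt variable region, 24-nt constant primer region; full probe sequence given). Purified or IVT nuclear receptor:RXRα heterodimers (3:1 NR:RXRα, mostly 270:90 nM) or homodimers were incubated for 1 h in PBS with 2% milk and no ligand, then detected with Alexa488 antibodies. Fluorescence from o1-orientation probes (~5 replicates averaged) was converted to z-scores against 500 random hg19 background probes. Variable regions are seed direct-repeat (DR0–DR5) sites, all their single-nucleotide variants and half-site ablations.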

Row | Sequence | PBM binding z-score
1 | CGAACTAGGCCAAAGGACAGTGAAAGGCGACGTA | -0.722
2 | CCGAGTAGGTTGCGAGGGGGCATTCAGTGCGAAT | 4.26
3 | CCAGAAAGGTGAAAGGTAACTCAGTCTGGTACGC | 1.81
4 | GGTACGAGGGCAAAGTTGATAGCATCTGTCGACG | 1.14
5 | CCTGCTCGGTCAATGGTCAGCTAAAGCAGCTCGC | -0.375
6 | CGTCAAAGTTCAAGGTTACGTAACAGAAAGCAGC | 4.31
7 | CGAACTAGGACAAAGGACAGTGAAAGGCGACGTA | -0.353
8 | AGTCAAAGTTCAGCACGAGGTAACGTAAAGCACG | 3.25
9 | CCTACTGGGCCAAAGGTCAGTGATTCCAATGCTC | 2.88
10 | ACTTGGAGGACAAAGGTCAGAGCTACGCCAGTGA | 3.58
11 | GCTGCTAGGTTAACTGATGGTCAGCTAAAGCTCG | -0.182
12 | CCTGCTAGGTCAAGGGTCAGCTAAAGCAGCTCGC | 4.17
13 | GCTTACGGGTCAAAGGTTATGGCATGAATAGAAT | 5.58
14 | TGAATGAGGTTAAAGGTCAGGGAACGTGGCGTCG | 5.85
15 | CCTACTGGGCCAAGGTCATTGAGCAGTCAAAGCA | 3.07
16 | CGAACTAGGTCAAAGGATAGTGAAAGGCGACGTA | 1.12
17 | TATACAGGGTCTAAGGCCAGAGTACGAATGTCGA | 0.486
18 | CCTAGCCGGCCAATCTGGGTCACTCAAGGCTTGA | 0.613
19 | TCGAGTAAGTTACGGGGGCATTCAGGGATGAAGA | 3.01
20 | CTATGTAGGTTAAGCGGGTCATTCAGTTTGAAAG | 5.74

Row | Sequence | PBM binding z-score
21 | ATATGTAGGTTACATCCGAGTCATTCAGGCTATG | 0.386
22 | CGTCAAAGTTCAAGGTAAAGTAACAGAAAGCAGC | 3.4
23 | ACCAGCAGGCCAAGGGTCACTCAAGATTAGTCCG | 2.47
24 | TAGCCTAGGTCAGATCGGGCCAGTCTACGCTATA | 0.668
25 | CCTACTGGGCCATTAAGAGGTCATTGATCATATG | 3.95
26 | CGAACTAGGTCAAAGGCCAGTGAAAGGCGACGTA | 1.74
27 | CCGAGTAGGTTACGAGGGGGCAGTCAGTGCGAAT | 3.95
28 | CCTGCTAGGTCATGGTCAGGTAATCTACAGTATG | 1.76
29 | CTTAGTTGGTCAGGAGGTCACACACCGGATATGA | 3.78
30 | GATACAGGGTGAAGGCCAGAGTACGCGTATTGAT | -0.32
31 | CAATCTAGGTCACAGAGGTCAAAGTCCGTGCGTA | 8.07
32 | CGAACTAAGTCATTGACAGGACAGTGAATAGTAA | -0.19
33 | ATATGTAGGTTCCATCCGGGTCATTCAGGCTATG | 3.22
34 | CGAACTACGTCAAAGGACAGTGAAAGGCGACGTA | -0.443
35 | ATATGTAGGGTAGGGTCATTCAGAAAGTAGGGAA | 4.48
36 | TCTTGTAGGTCAAAGGTTAAGAAAGCCGAAGCCT | 4.54
37 | CGAACTAGGTCACCAAGACAGTGAAGAGGTTGGA | 1.49
38 | ATCTCTAGGTAAAGTTCAGCGAAAGATCGATAGA | 1.84
39 | CAAACTAGGTCACAGAGGTCAACGTCCGTGCGTA | 7.74
40 | TCGGGTAGGTTACGGGGGCATTCAGGGATGAAGA | 4.77
